Screening results from PubChem BioAssay.
The list is not random: actives were taken first. Their share in the collection is about 8%.
HCV inh – inhibitors of hepatitis C virus infection. actives 3.4% (n = 340,000). Huh7.5.1 HCVcc-Cre infection, luciferase reporter, 44 h. Potency, µM (doses to about 41.8 µM), without a hit: at the top dose activity change, negative = inhibition, usual class: inhibitors; active means well fitted inhibition curve with a large enough effect; inconclusive means small, poorly fitted or top-dose-only effect, or another doubt; inactive means no such curve, though single readings can be large or run the other way; further: potency means the concentration at half of the fitted maximal effect; on the % scale 0 is the no-effect control and ±100 the full control effect
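Whole-lifecycle infectious HCVcc-Cre system; cells 1,000/well, compound then virus (~0.5 moi) added 4 h after plating, 44 h culture. Luciferase read 15 sec following 15 min substrate incubation, room temp.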
SARS PLP yeast – blocks SARS-CoV papain-like protease in a yeast assay; Potency, µM (top dose mostly 32.9 µM), without a hit: top-dose activity, positive = growth rescue, hits mostly activators; AID 485353; S. cerevisiae expressing SARS-CoV PLpro, growth rescue; actives 0.19% (n = 330,000); calls by dose curve; further: potency means the concentration at half of the fitted maximal effect; 0% is about no effect; nearly all actives have a fitted effect of over 55% in size
FMDV inh – antivirals against foot and mouth disease virus; AID 1159524; FMDV antiviral cell-based qHTS; Potency, µM (series often up to 57.9 µM), for inactives: top-dose activity change, negative = inhibition, actives largely listed as inhibitors; actives 1.2% (n = 410,000); calls by dose curve; tested in HEK293T cells; further: read-out not given here; potency means the concentration at half of the fitted maximal effect; on the % scale 0 is the no-effect control and ±100 the full control effect; nearly all actives have a fitted effect of over 45% in size
HCMV inh – human cytomegalovirus inhibition; actives 4.5% (n = 410,000); activity change, negative = inhibition, % at 57.5 µM; HFF cells, HCMV-luciferase reporter, 72 h; hits give low values; in the data active means activity change below about -60%; inconclusive means no clear call, values can overlap the other calls; inactive means above about -39%; further: on the % scale 0 is the no-effect control and ±100 the full control effect
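HFF cells seeded 16 h at 37C, treated with compounds, infected with luciferase-reporter HCMV at MOI 1 PFU/cell; luciferase read at 72 h post infection, normalized to buffer-only and Salinomycin controls.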
Lassa entry inh – inhibitors of Lassa virus binding or cell entry. Lassa virus pseudotype entry inhibition, cell reporter. Potency, µM (series often up to 37.9 µM), inactives show top-dose activity change, negative = inhibition, usual class: inhibitors. actives 1.2% (n = 300,000). AID 540256; calls by dose curve; tested in HEK293 cells; further: potency means the concentration at half of the fitted maximal effect; on the % scale 0 is the no-effect control and ±100 the full control effect; nearly all actives have a fitted effect of over 50% in size
Marburg entry inh – blocks Marburg virus binding to or entry into cells. Marburg virus pseudotyped entry inhibition, cell reporter. Potency, µM (doses to about 37.8 µM), for inactives: at the highest dose activity change, negative = inhibition, usual class: inhibitors. actives 1.8% (n = 300,000). AID 540276; calls by dose curve; tested in HEK293 cells; further: potency means the concentration at half of the fitted maximal effect; on the % scale 0 is the no-effect control and ±100 the full control effect
The depositor's hits bear a star; ! = not confirmed by another sample; [ ] = another dose, or the depositor's remark.

`COC(=O)C(c1ccccc1)(c1cn(C)c2ccccc12)C(Nc1ccc(Cl)cc1)c1ccccc1` (stereo not drawn) gave HCMV inh -27.
`O=C(CNS(=O)(=O)c1ccccc1)N/N=C/c1ccccc1[N+](=O)[O-]` gave HCV inh -2%, SARS PLP yeast 1%, FMDV inh -11%, HCMV inh -65*, Lassa entry inh -8%[46.1 µM] and Marburg entry inh 1%[46.1 µM].
For OCC1CCCN(c2nc(CN3CCCCC3)nc3scc(-c4ccccc4)c23)C1 (stereo not drawn) the results were HCV inh inconclusive, SARS PLP yeast -5%, FMDV inh 0%, HCMV inh inconclusive, Lassa entry inh inconclusive and Marburg entry inh inconclusive.
Screening O=C(N/N=C/c1ccco1)c1cc(-c2ccc3ccccc3c2)n[nH]1 returned HCV inh -11%, SARS PLP yeast -17%, FMDV inh -5%, HCMV inh inconclusive, Lassa entry inh inconclusive and Marburg entry inh 13µM*.
For Cc1c(CCOC(=O)c2ccc(N3CCOCC3)c([N+](=O)[O-])c2)sc[n+]1CC#N the results were HCV inh 16µM*, SARS PLP yeast 2%, FMDV inh inconclusive, HCMV inh -36, Lassa entry inh 13µM* and Marburg entry inh inconclusive.
`O=C(Nc1ccc(F)c(F)c1)C1CCN(S(=O)(=O)c2cccc3nonc23)CC1` gave HCV inh inconclusive, SARS PLP yeast 1%, FMDV inh 20µM*, HCMV inh -77*, Lassa entry inh -9% and Marburg entry inh -2%[46.1 µM].
`CNC(=O)c1cnc2sc(N3CCC(C)CC3)nn2c1=O` gave FMDV inh 33%, HCMV inh 90 and Lassa entry inh 22%[46.1 µM].
Screening COC(=O)C1=C(C)N(c2cc(C)cc(C)c2)/C(=C/c2ccc(O)cc2)C1=O returned HCV inh inconclusive, SARS PLP yeast 0%, FMDV inh inconclusive and HCMV inh -96*.
Screening CCOC(=O)c1ccccc1NC(=O)Cn1c(=O)n(-c2ccc(CC)cc2)c(=O)c2c(C)c(C(=O)N(C)C)sc21 returned FMDV inh -11%, HCMV inh inconclusive and Lassa entry inh 0%[46.1 µM].
For CSc1nccc(-c2cc(Cl)c3c(c2)CC(CNC(=O)c2nonc2C)O3)n1 (stereo not drawn) the results were FMDV inh -13%.
`Cc1ccc2nc(NC(=S)NC(=O)c3ccco3)sc2c1` gave HCV inh -27%, SARS PLP yeast -4%, FMDV inh 42%, HCMV inh 27, Lassa entry inh inconclusive and Marburg entry inh 4%.
`COc1ccc(NC(=O)C2(C)Cc3c(-c4ccc5c(c4)OCO5)ccnc3O2)cc1` (stereo not drawn) gave FMDV inh -5% and HCMV inh -62*.
COc1ccc(S(=O)(=O)N2CCCCC2)cc1NC(=O)CN(C)C1CCCCC1 was read as HCV inh 11µM*, SARS PLP yeast 0%, FMDV inh 16%, HCMV inh -38, Lassa entry inh inconclusive and Marburg entry inh inconclusive.
`CCS(=O)(=O)c1ncc(Cl)c(C(=O)Nc2ccccc2OC)n1` gave HCV inh inconclusive, SARS PLP yeast 0%, FMDV inh 3.5µM*, HCMV inh -20, Lassa entry inh inconclusive and Marburg entry inh -16%[46.1 µM].
Screening COC(=O)CNC(=O)c1ccc(C)s1 returned HCV inh -21%, SARS PLP yeast 14%, FMDV inh 7%, HCMV inh -102*, Lassa entry inh -17% and Marburg entry inh 5%.
`C[C@@H](c1ccccc1)N1C(=O)[C@@H]2[C@H]3[C@H](O)[C@H](O)CC(=NOC[C@@H](O)COCc4ccco4)[C@H]3CC[C@H]2C1=O` gave Marburg entry inh 1%[14.2 µM].
